According to PubChem BioAssay (EPA / NIEHS):
“And” between values parts separate entries of the source, which are not always exact repeats. Identical values can stand only once. Where a structure was tested more than once in an assay, its records may differ in their call. The source made the active and inactive calls. The calls were made as follows: active = hit-call score of the fitted dose curve at least 0.9, where 1 is the maximum; inactive = score below 0.9.

Key:
[1] = ATG_RORE_CIS: Attagene CIS-FACTORIAL HepG2 Assay for human RAR-related Orphan Receptor Element (RORE) (AID 2282959); conditions: HepG2 Attagene cis-factorial RORE reporter, mRNA; actives raise or lower the signal
How it was run: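 Multiplexed reporter assay measuring mRNA induction from a cis promoter element in transiently transfected HepG2 cells after 24 h treatment. Detection via RT-PCR and capillary electrophoresis fluorescence; DMSO serves as baseline.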

[2] = ATG_Sox_CIS: Attagene CIS-FACTORIAL HepG2 Assay for human SRY-box transcription factor (SOX) (AID 2282960); conditions: HepG2 Attagene cis-factorial SOX reporter, mRNA; actives raise or lower the signal
How it was run: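 Cells were transfected with reporter constructs under cis-regulatory promoters, then exposed to chemicals for 24 h. Reporter transcripts were quantified by fluorescence after RT-PCR and capillary electrophoresis; activity was fitted in both directions against DMSO.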

[3] = target: Transcription factor Sp1 (Homo sapiens) (UniProt P08047); test: ATG_Sp1_CIS: Attagene CIS-FACTORIAL HepG2 Assay for human Specificity Protein 1 (Sp1) (AID 2282961); conditions: HepG2 Sp1 cis-reporter transcription, actives raise or lower the signal
How it was run: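 Measures mRNA induction of an Sp1-linked reporter in HepG2 cells 24 h post-dosing. Multiplexed reporters read by RT-PCR and capillary electrophoresis; DMSO serves as negative control and baseline.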

[4] = ATG_SREBP_CIS: Attagene CIS-FACTORIAL HepG2 Assay for human Sterol Regulatory Element Binding (SREBP) (AID 2282962); conditions: HepG2 Attagene cis-factorial SREBP reporter, mRNA; actives raise or lower the signal
How it was run: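 Transfected HepG2 (cis-regulated reporter library, endogenous TFs) → compound 24 h → total RNA → oligo(dT) RT → reporter-specific PCR → FAM primer extension, HpaI cut → CE fluorescence. Fit bidirectional vs DMSO.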

[5] = target: Signal transducer and activator of transcription 3 (Homo sapiens) (UniProt P40763); test: ATG_STAT3_CIS: Attagene CIS-FACTORIAL HepG2 Assay for human Signal Transducer and Activator of Transcription 3 (STAT3) (AID 2282963); conditions: HepG2, Attagene cis-factorial STAT3 reporter transcription; actives raise or lower the signal
How it was run: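 Endogenous STAT3-responsive cis-element activity was read in transiently transfected HepG2 cells after 24 h treatment. Reporter transcripts were quantified via RT-PCR and capillary electrophoresis, with DMSO as negative control and bidirectional curve fitting.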

[6] = ATG_TA_CIS: Attagene CIS-FACTORIAL HepG2 Assay for human TA Basal Promoter (AID 2282964); conditions: HepG2 Attagene CIS-factorial TA basal promoter reporter; actives raise or lower the signal
How it was run: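 HepG2 cells transiently transfected with multiplexed cis-promoter reporter units, dosed 24 h. Reporter mRNA measured by RT-PCR, 6-FAM labelling, HpaI digestion and capillary electrophoresis; bidirectional fit versus DMSO baseline, serving as background control.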

[7] = ATG_TCF_b_cat_CIS: Attagene CIS-FACTORIAL HepG2 Assay for human T-Cell-Factor with beta-catenin (TCF/b-cat) (AID 2282965); conditions: HepG2 TCF/beta-catenin cis-reporter transcription, actives raise or lower the signal
How it was run: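 Endogenous transcription factor activity is captured through cis-promoter reporter constructs transiently introduced into human HepG2 liver cells. Induced reporter mRNA is measured after 24 h and fitted bidirectionally relative to DMSO.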

[8] = ATG_TAL_CIS: Attagene CIS-FACTORIAL HepG2 Assay for human TAL Basal Promoter (AID 2282966); conditions: HepG2 Attagene cis-factorial TAL promoter reporter; actives raise or lower the signal;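 also: background control endpoint measuring basal TAL promoter reporter mRNA not a specific factor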
How it was run: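 HepG2 cells were transiently transfected with promoter-driven multiplexed reporter units and dosed for 24 h. Reporter mRNA was measured by RT-PCR with capillary electrophoresis fluorescence; bidirectional fits used DMSO as baseline, serving as a background control.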

[9] = ATG_TGFb_CIS: Attagene CIS-FACTORIAL HepG2 Assay for human Transforming Growth Factor (TGF) (AID 2282967); conditions: HepG2 Attagene CIS TGFb reporter, mRNA transcription; actives raise or lower the signal
How it was run: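 HepG2 cells transiently transfected with cis-promoter-driven multiplexed reporter units; 24 h compound exposure. Reporter mRNA measured by RT-PCR, 6-FAM labeling, HpaI digestion and capillary electrophoresis; bidirectional fit versus DMSO baseline.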

[10] = ATG_VDRE_CIS: Attagene CIS-FACTORIAL HepG2 Assay for human Vitamin D Receptor Element (VDRE) (AID 2282968); conditions: HepG2 VDRE cis-reporter transcription, actives raise or lower the signal
How it was run: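 Reporter mRNA induction, quantified by capillary electrophoresis of fluorescently labelled RT-PCR products, was read 24 h after dosing HepG2 cells carrying transiently transfected cis-regulated reporter units; gain or loss relative to DMSO.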

Chain of Transcription factor Sp1 (Homo sapiens) (P08047 whole entry, looked up): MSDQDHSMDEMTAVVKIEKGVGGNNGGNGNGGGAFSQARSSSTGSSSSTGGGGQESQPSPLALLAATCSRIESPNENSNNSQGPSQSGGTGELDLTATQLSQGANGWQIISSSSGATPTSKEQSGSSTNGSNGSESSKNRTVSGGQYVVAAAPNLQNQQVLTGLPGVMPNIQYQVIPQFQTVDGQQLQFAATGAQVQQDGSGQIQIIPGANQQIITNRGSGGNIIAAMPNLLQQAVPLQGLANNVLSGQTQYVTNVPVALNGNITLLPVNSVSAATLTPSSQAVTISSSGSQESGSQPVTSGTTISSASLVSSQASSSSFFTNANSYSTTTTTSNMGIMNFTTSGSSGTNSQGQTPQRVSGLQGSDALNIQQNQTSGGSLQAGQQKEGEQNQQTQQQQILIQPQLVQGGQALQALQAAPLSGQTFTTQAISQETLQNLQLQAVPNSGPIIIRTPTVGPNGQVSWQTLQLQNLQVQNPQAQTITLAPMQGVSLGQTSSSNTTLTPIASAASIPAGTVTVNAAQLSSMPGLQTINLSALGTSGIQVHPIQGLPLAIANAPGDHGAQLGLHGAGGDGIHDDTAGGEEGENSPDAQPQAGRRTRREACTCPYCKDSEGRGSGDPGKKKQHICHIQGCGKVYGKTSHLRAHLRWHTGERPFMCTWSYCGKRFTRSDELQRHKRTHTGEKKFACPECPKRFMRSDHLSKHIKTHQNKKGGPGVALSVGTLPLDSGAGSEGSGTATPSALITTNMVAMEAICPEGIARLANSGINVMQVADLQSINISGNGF
Chain of Signal transducer and activator of transcription 3 (Homo sapiens) (P40763 whole entry, looked up): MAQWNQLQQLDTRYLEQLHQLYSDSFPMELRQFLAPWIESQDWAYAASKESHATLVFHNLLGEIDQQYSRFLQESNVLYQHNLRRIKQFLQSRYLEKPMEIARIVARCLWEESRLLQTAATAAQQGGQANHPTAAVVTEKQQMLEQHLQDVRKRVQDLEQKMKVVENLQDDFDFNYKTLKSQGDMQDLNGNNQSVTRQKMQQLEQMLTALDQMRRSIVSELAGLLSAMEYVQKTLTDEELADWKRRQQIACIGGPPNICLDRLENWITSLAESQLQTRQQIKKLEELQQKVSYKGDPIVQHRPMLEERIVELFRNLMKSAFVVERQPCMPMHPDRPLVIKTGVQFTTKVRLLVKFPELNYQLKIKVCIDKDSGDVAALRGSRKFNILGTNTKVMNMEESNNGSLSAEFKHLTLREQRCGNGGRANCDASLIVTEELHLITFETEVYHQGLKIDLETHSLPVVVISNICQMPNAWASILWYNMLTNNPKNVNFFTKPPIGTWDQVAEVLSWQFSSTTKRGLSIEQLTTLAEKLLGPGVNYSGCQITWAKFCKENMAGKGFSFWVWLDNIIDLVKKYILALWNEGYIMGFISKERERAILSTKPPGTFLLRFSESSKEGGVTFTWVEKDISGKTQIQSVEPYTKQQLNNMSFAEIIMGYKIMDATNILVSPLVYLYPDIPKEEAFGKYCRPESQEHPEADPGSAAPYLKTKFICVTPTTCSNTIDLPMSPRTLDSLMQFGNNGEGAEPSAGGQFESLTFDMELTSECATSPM

Structure (SMILES)	outcome [1]	AC50 [2]	outcome [3]	AC50 [4]	AC50 [5]	outcome [6]	outcome [7]	outcome [8]	outcome [9]	AC50 [10]	outcome [2]	outcome [4]	outcome [5]	outcome [10]	AC50 [3]	AC50 [6]	AC50 [8]	AC50 [1]	AC50 [7]
CCCCCCCCCCCCCCCCCC[N+](C)(C)Cc1ccccc1	inactive	12.4 µM (active)	inactive	13.2 µM (active)	88.9 µM (active)	inactive	inactive	inactive	inactive	50 µM (active)									
CC1CNCC(C)O1 (stereo not drawn)	inactive		inactive			inactive	inactive	inactive	inactive		inactive	inactive	inactive	inactive					
O=C(F)C(F)(F)C(F)(F)C(F)(F)C(=O)F	inactive		inactive			inactive	inactive	inactive	inactive		inactive	inactive	inactive	inactive					
O=C1C=CC(=O)N1c1cccc(N2C(=O)C=CC2=O)c1	inactive		inactive			inactive	inactive	inactive	inactive		inactive	inactive	inactive	inactive					
c1cc[nH]c1	inactive		inactive			inactive	inactive	inactive	inactive		inactive	inactive	inactive	inactive					
CC(=O)Nc1ccc(S(N)(=O)=O)cc1	inactive		inactive			inactive	inactive	inactive	inactive		inactive	inactive	inactive	inactive					
Cc1cncc(C)c1	inactive		inactive			inactive	inactive	inactive			inactive	inactive	inactive	inactive					
CCCCc1oc2ccccc2c1C(=O)c1cc(I)c(OCCN(CC)CC)c(I)c1	inactive	128 µM (active)		19.7 µM (active)			inactive			9.14 µM (active)			inactive		130 µM (active)	19.8 µM (active)	26.1 µM (active)		
O=C(c1cc(O)c(O)c(O)c1)c1ccc(O)c(O)c1O	inactive		inactive			inactive	inactive	inactive			inactive	inactive	inactive	inactive					
O=C(Nc1cccc([N+](=O)[O-])c1)c1cc2ccccc2cc1O			inactive			inactive	inactive	inactive			inactive	inactive	inactive	inactive				5.99 µM (active)	
CCCCCCCC(OC)OC	inactive		inactive			inactive	inactive	inactive			inactive	inactive	inactive	inactive					
O=C1c2ccc(O)c(O)c2C(=O)c2c(O)ccc(O)c21	inactive		inactive			inactive	inactive	inactive	inactive		inactive	inactive	inactive	inactive					
CC(C)C=O	inactive		inactive			inactive	inactive	inactive	inactive		inactive	inactive	inactive	inactive					
CC[N+](CC)(CC)Cc1ccccc1	inactive		inactive			inactive	inactive	inactive	inactive		inactive	inactive	inactive	inactive					
CCCCCCCCCCCC[N+](C)(C)CCCCCCCCCCCC			inactive					inactive	inactive	8.42 µM (active)	inactive	inactive	inactive			26.3 µM (active)		26.1 µM (active)	25.4 µM (active)
C=Cc1ccc(O)c(OC)c1	inactive		inactive			inactive	inactive	inactive		44.7 µM (active)	inactive	inactive	inactive						
COc1cc(OC)nc(NC(=O)NS(=O)(=O)Nc2ccccc2C(=O)N(C)C)n1	inactive		inactive			inactive	inactive	inactive			inactive	inactive	inactive	inactive					
CCCCc1ccc2ccccc2c1S(=O)(=O)O	inactive		inactive			inactive	inactive	inactive		6.19 µM (active)	inactive	inactive	inactive						
NNC(=O)CCCCC(=O)NN	inactive		inactive			inactive	inactive	inactive	inactive		inactive	inactive	inactive	inactive					
CCCCCCCCCCCC(=O)O	inactive		inactive	52.7 µM (active) and 60 µM (active)		inactive	inactive	inactive	inactive				inactive		36.7 µM (active)				
CCOCCOCC	inactive		inactive			inactive	inactive	inactive			inactive	inactive	inactive	inactive					
CCCCCCCCCC=CCC1CC(=O)OC1=O (stereo not drawn)	inactive		inactive	67.9 µM (active)		inactive	inactive	inactive	inactive		inactive		inactive	inactive					
COC(=O)CC(C(C)=O)C(=O)OC (stereo not drawn)	inactive		inactive			inactive	inactive	inactive			inactive	inactive	inactive	inactive					
NCc1cccc(CN)c1	inactive		inactive			inactive	inactive	inactive	inactive		inactive	inactive	inactive	inactive					
O=P(O)(O)CCC(F)(F)C(F)(F)C(F)(F)C(F)(F)C(F)(F)C(F)(F)C(F)(F)C(F)(F)F	inactive		inactive			inactive	inactive	inactive			inactive	inactive	inactive	inactive					
